Test results published in PubChem BioAssay (NCI).
This is part of a sample that, as a whole, favours compounds with a hit. Of some 83,000 tested, about 20% had one in any assay.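 Growth was measured after 48 h exposure to one concentration of compound in 96-well plates. Values under 10 count as active.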 Active and inactive are the calls of the source.

Key:
Experiment in all cases: NCI-60 one-dose screen, 48 h (100 = growth as untreated, 0 = no growth, -100 = all killed)
Conditions in all cases: 10 µM unless noted
NCI-H23 lung = test system: NCI-H23 lung
NCI-H226 lung = test system: NCI-H226 lung
NCI-H322M lung = test system: NCI-H322M lung
HOP-62 NSCLC = test system: HOP-62 NSCLC
NCI-H460 lung = test system: NCI-H460 lung
HOP-92 NSCLC = test system: HOP-92 NSCLC
NCI-H522 lung = test system: NCI-H522 lung
A549/ATCC NSCLC = test system: A549/ATCC NSCLC
786-0 renal = test system: 786-0 renal
COLO 205 colon = test system: COLO 205 colon

Measured: growth

c1ccc(N2N=C(c3cccc(Nc4ccncc4)c3)CC2c2ccc3c(c2)OCO3)cc1 (stereo not given)
inactive: NCI-H23 lung 61.1% | NCI-H226 lung 77.7% | NCI-H322M lung 42.7% | HOP-62 NSCLC 23.5% | HOP-92 NSCLC 25.6% | NCI-H522 lung 17.9% | A549/ATCC NSCLC 21.1% | 786-0 renal 81%
active: NCI-H460 lung -48.5% | COLO 205 colon -53%

C=C(C)[C@@H]1CC[C@]2(CO)CC[C@]3(C)[C@H](CC[C@@H]4[C@@]5(C)CCCNC(C)(C)[C@@H]5CC[C@]43C)[C@@H]12
active: NCI-H460 lung -54.4% | COLO 205 colon -63.5%
inactive: NCI-H23 lung 62.6% | NCI-H226 lung 84.4% | NCI-H322M lung 69.8% | HOP-62 NSCLC 79% | HOP-92 NSCLC 82% | NCI-H522 lung 64.2% | A549/ATCC NSCLC 44.9% | 786-0 renal 30.2%

Cn1c(COC(=O)NCCc2ccccn2)nc2c(N3CCOCC3)nc(Cl)nc21
active: HOP-92 NSCLC -29.5% | NCI-H522 lung -24% | 786-0 renal -74.7% | COLO 205 colon -41.1%
inactive: NCI-H23 lung 16.9% | NCI-H226 lung 25.2% | NCI-H322M lung 78.9% | HOP-62 NSCLC 42.3% | NCI-H460 lung 38.3% | A549/ATCC NSCLC 44.2%

O=C(/C=C\c1ccc(OCCCCCC[P+](c2ccccc2)(c2ccccc2)c2ccccc2)cc1)c1ccc2c(c1)OCCO2
active: NCI-H23 lung 3.95% | NCI-H226 lung -0.25% | HOP-62 NSCLC -21.8% | NCI-H460 lung -12.4% | HOP-92 NSCLC -29.2% | NCI-H522 lung -6.94% | 786-0 renal 5.76% | COLO 205 colon -58.6%
inactive: NCI-H322M lung 22.3% | A549/ATCC NSCLC 12.1%

COc1cc(/C=C/C(=O)c2ccc(Nc3ncnc4ccccc34)cc2)cc(OC)c1
inactive: NCI-H23 lung 72% | NCI-H226 lung 80.2% | NCI-H322M lung 76% | HOP-62 NSCLC 139% | NCI-H460 lung 81.4% | HOP-92 NSCLC 87.3% | NCI-H522 lung 71.4% | A549/ATCC NSCLC 41.2% | 786-0 renal 52.1% | COLO 205 colon 151%

Nc1ncc(C#Cc2cncc(NC(=O)c3cccc(C(F)(F)F)c3)c2)c2cccnc12
inactive: NCI-H23 lung 30.4% | NCI-H226 lung 39.2% | NCI-H322M lung 81% | HOP-62 NSCLC 52.8% | NCI-H460 lung 12.3% | HOP-92 NSCLC 65.6% | NCI-H522 lung 67.2% | A549/ATCC NSCLC 31.8% | 786-0 renal 63.9% | COLO 205 colon 47%

COc1ccc(NC(=O)c2sc3nc(C)c(C(=O)CCc4cccc(OC)c4)cc3c2N)cc1
active: NCI-H460 lung 1.32%
inactive: NCI-H23 lung 81.1% | NCI-H226 lung 89.7% | NCI-H322M lung 40.1% | HOP-62 NSCLC 70.8% | HOP-92 NSCLC 88.4% | NCI-H522 lung 78.7% | A549/ATCC NSCLC 30.2% | 786-0 renal 78.5% | COLO 205 colon 44.1%

COc1c(Cl)cc(Cl)c2ccc(C=C3C(=O)NC(=S)NC3=O)nc12
inactive: NCI-H23 lung 101% | NCI-H226 lung 100% | NCI-H322M lung 113% | HOP-62 NSCLC 93.7% | NCI-H460 lung 103% | HOP-92 NSCLC 116% | NCI-H522 lung 92% | A549/ATCC NSCLC 104% | COLO 205 colon 113%
active: 786-0 renal -90.9%

CCNC(=S)NNC(=O)c1cc2ccc1CCc1ccc(cc1)CC2
inactive: NCI-H23 lung 97.7% | NCI-H226 lung 106% | NCI-H322M lung 95.1% | HOP-62 NSCLC 101% | NCI-H460 lung 103% | HOP-92 NSCLC 97.2% | NCI-H522 lung 92.7% | A549/ATCC NSCLC 101% | 786-0 renal 106% | COLO 205 colon 107%

COc1cccc(/C=C2\COc3ccc(-c4ccccc4)cc3C2=O)c1
inactive: NCI-H23 lung 44.9% | NCI-H226 lung 65.7% | NCI-H322M lung 45.4% | NCI-H522 lung 25.2% | A549/ATCC NSCLC 37%
active: HOP-62 NSCLC -32.3% | NCI-H460 lung -22.3% | HOP-92 NSCLC -3.57% | 786-0 renal -45.4% | COLO 205 colon -23.4%

COc1ccc(CC(C)=C(c2ccc(OCCN(C)C)cc2)c2ccc(OCCN(C)C)cc2)cc1
inactive: NCI-H23 lung 89.3% | NCI-H226 lung 88.9% | NCI-H322M lung 85.8% | HOP-62 NSCLC 82.6% | NCI-H460 lung 79.6% | HOP-92 NSCLC 37.1% | NCI-H522 lung 79.5% | A549/ATCC NSCLC 77.1% | 786-0 renal 68.1% | COLO 205 colon 67.3%

CCCCCN1C=C/C(=C\C(=O)N(C)c2cccc3ccccc23)c2ccccc21
inactive: NCI-H23 lung 81.4% | NCI-H226 lung 101% | NCI-H322M lung 97.7% | HOP-62 NSCLC 102% | NCI-H460 lung 105% | HOP-92 NSCLC 92.6% | NCI-H522 lung 83.1% | A549/ATCC NSCLC 102% | 786-0 renal 96.8% | COLO 205 colon 109%

O=c1nc2n(nc1/C=C/c1ccco1)CC(c1ccc(Cl)cc1)=NN2
inactive: NCI-H23 lung 93% | NCI-H226 lung 100% | NCI-H322M lung 84.2% | HOP-62 NSCLC 82.9% | NCI-H460 lung 108% | HOP-92 NSCLC 87.6% | NCI-H522 lung 79.4% | A549/ATCC NSCLC 104% | 786-0 renal 95.7% | COLO 205 colon 110%

O=S(=O)(NCCCNc1nccc(-c2c(-c3cccc(O)c3)nc3occn23)n1)c1ccc(Br)cc1
inactive: NCI-H23 lung 101% | NCI-H226 lung 103% | NCI-H322M lung 113% | HOP-62 NSCLC 124% | NCI-H460 lung 97.1% | HOP-92 NSCLC 108% | NCI-H522 lung 94.3% | A549/ATCC NSCLC 98.2% | 786-0 renal 106% | COLO 205 colon 31.9%

CCC(C)N(CCNc1cc(OC)cc2cccnc12)CCC(C)C (stereo not given)
inactive: NCI-H23 lung 71.7% | NCI-H226 lung 88% | NCI-H322M lung 111% | HOP-62 NSCLC 62.4% | NCI-H460 lung 78.3% | HOP-92 NSCLC 87.9% | NCI-H522 lung 50% | A549/ATCC NSCLC 61.6% | 786-0 renal 95.7% | COLO 205 colon 68.3%

CCCCCCCCCCCC(=O)C(CCCCCCCCCC)C(=O)Nc1ccccc1 (stereo not given)
inactive: NCI-H23 lung 95.8% | NCI-H226 lung 97.1% | NCI-H322M lung 90.6% | HOP-62 NSCLC 96.8% | NCI-H460 lung 111% | HOP-92 NSCLC 102% | NCI-H522 lung 89.4% | A549/ATCC NSCLC 91.2% | 786-0 renal 107% | COLO 205 colon 108%

COc1cc(NCC(C)(O)CN(CC(C)C)CC(C)C)c2nc(C)ccc2c1 (stereo not given)
inactive: NCI-H23 lung 79.7% | NCI-H226 lung 74.1% | NCI-H322M lung 89.3% | HOP-62 NSCLC 92.5% | NCI-H460 lung 101% | HOP-92 NSCLC 79.8% | NCI-H522 lung 77.6% | A549/ATCC NSCLC 91% | 786-0 renal 86.6% | COLO 205 colon 79.5%

COc1ccc2nc(N=Nc3c(O)ccc4ccccc34)sc2c1
inactive: NCI-H23 lung 31.6% | NCI-H226 lung 55% | NCI-H322M lung 43.8% | HOP-62 NSCLC 30.2% | HOP-92 NSCLC 60.9% | NCI-H522 lung 61.2% | A549/ATCC NSCLC 24.6% | 786-0 renal 14.7% | COLO 205 colon 33.1%
active: NCI-H460 lung 6.32%

CCN(CC)CCCCCCNc1cc(OC)cc2cccnc12
active: NCI-H522 lung 5.26% | 786-0 renal -50.7% | COLO 205 colon -68.9%
inactive: NCI-H23 lung 85.5% | NCI-H226 lung 97.4% | NCI-H322M lung 96% | HOP-62 NSCLC 92.1% | NCI-H460 lung 32.6% | HOP-92 NSCLC 85.2% | A549/ATCC NSCLC 80.3%

c1ccc(Cn2nc3c(c2-c2ccccc2)-c2oncc2CC3)cc1
inactive: NCI-H23 lung 87.5% | NCI-H226 lung 103% | NCI-H322M lung 113% | HOP-62 NSCLC 105% | NCI-H460 lung 102% | HOP-92 NSCLC 62.3% | NCI-H522 lung 76% | A549/ATCC NSCLC 90.5% | 786-0 renal 105% | COLO 205 colon 113%

COc1ccccc1-c1c(-c2ccc(Cl)cc2)c2cc3c(cc2[nH]c1=O)OCCO3
inactive: NCI-H23 lung 72.8% | NCI-H226 lung 84% | NCI-H322M lung 89% | HOP-62 NSCLC 89.8% | NCI-H460 lung 66.3% | HOP-92 NSCLC 80.7% | NCI-H522 lung 62.4% | A549/ATCC NSCLC 63.6% | 786-0 renal 85.4% | COLO 205 colon 92.6%

COc1ccc(C2=NN(C(C)=O)C(c3cn(Cc4ccc(Cl)cc4)c4ccccc34)C2)cc1 (stereo not given)
inactive: NCI-H23 lung 73.3% | NCI-H226 lung 67.6% | NCI-H322M lung 83.1% | HOP-62 NSCLC 85.7% | NCI-H460 lung 86.9% | HOP-92 NSCLC 61.2% | NCI-H522 lung 69.5% | A549/ATCC NSCLC 64.6% | 786-0 renal 89.4% | COLO 205 colon 115%

CCCCCN1C=C/C(=C\C(=O)N(C)c2ccc(Br)cc2)c2ccccc21
inactive: NCI-H23 lung 87.3% | NCI-H226 lung 86.3% | NCI-H322M lung 98.8% | HOP-62 NSCLC 94.5% | NCI-H460 lung 105% | HOP-92 NSCLC 82.7% | NCI-H522 lung 82.1% | A549/ATCC NSCLC 95.2% | 786-0 renal 98% | COLO 205 colon 108%

O=S(=O)(c1ccccc1)N1CCCc2ccccc21
inactive: NCI-H23 lung 102% | NCI-H226 lung 104% | NCI-H322M lung 99% | HOP-62 NSCLC 94.2% | NCI-H460 lung 107% | HOP-92 NSCLC 88.5% | NCI-H522 lung 82.2% | A549/ATCC NSCLC 91.4% | 786-0 renal 102% | COLO 205 colon 112%

CC(C)(C#N)N1CCN(c2ccccc2Cl)CC1
inactive: NCI-H23 lung 98.8% | NCI-H226 lung 103% | NCI-H322M lung 94.8% | HOP-62 NSCLC 102% | NCI-H460 lung 104% | HOP-92 NSCLC 98% | NCI-H522 lung 90.9% | A549/ATCC NSCLC 95.1% | 786-0 renal 97.9% | COLO 205 colon 113%

O=S(=O)(NCCNc1nccc(-c2c(-c3cccc(F)c3)nc3occn23)n1)c1cccc2ccccc12
inactive: NCI-H23 lung 75.8% | NCI-H226 lung 53.6% | NCI-H322M lung 74.8% | HOP-62 NSCLC 71% | NCI-H460 lung 58.2% | HOP-92 NSCLC 47% | NCI-H522 lung 46.2% | A549/ATCC NSCLC 44.1% | 786-0 renal 48% | COLO 205 colon 40.7%

COc1ccc2c(c1)OC13Oc4cc(OC)ccc4C=C1CCCC3=C2
active: COLO 205 colon -9.95%
inactive: NCI-H23 lung 48.3% | NCI-H226 lung 64.1% | NCI-H322M lung 80.8% | HOP-62 NSCLC 41.4% | NCI-H460 lung 14.3% | HOP-92 NSCLC 26.6% | NCI-H522 lung 20.4% | A549/ATCC NSCLC 75% | 786-0 renal 38.7%
